HCMV antiviral – qHTS Assay for inhibitors of the human cytomegalovirus (HCMV). HFF cells, HCMV-luciferase reporter, 72 h; hits give low values. activity change, negative = inhibition, % at 57.5 µM. 410,000 tested, 4.5% active. AID 1259415, 2018; in the data active = activity change below about -60%; inconclusive = no clear call, values can overlap the other calls; inactive = above about -39%
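Luciferase read-out from HCMV-luciferase-infected HFFs (MOI 1 PFU/cell) 72 h post infection at 37C; compounds added after 16 h cell attachment; activity normalized between buffer-only basal and Salinomycin (10uM) inhibitor controls.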
FMDV inh – High Throughput Screening for Foot and Mouth Disease Virus Antivirals | FMDV antiviral cell-based qHTS | Potency, µM (titrated, usually from 57.9 µM), for the others: at the top dose activity change, negative = inhibition, actives largely listed as inhibitors | 410,000 tested, 1.2% active; calls by dose curve; tested in HEK293T cells; note: read-out not given here; potency is the fitted concentration of half-maximal effect; nearly all actives have a fitted effect of over 45% in size
Sm TGR inh – qHTS Assay for the Inhibitors of Schistosoma Mansoni Peroxiredoxins; purified TGR, DTNB reduction, TNB absorbance 405 nm; Potency, µM (doses to about 114 µM), without a hit: at the top dose activity change, negative = inhibition, usual class: inhibitors; Schistosoma mansoni thioredoxin glutathione reductase (TGR), Q962Y6; 360,000 tested, 3% active; AID 485364, 2010; note: potency is the fitted concentration of half-maximal effect; nearly all actives have a fitted effect of over 60% in size
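TGR 20 nM + NADPH 100 uM (dispensed conc.), cpd preinc 15 min RT; start with NADPH (500 uM addition) then DTNB (15 mM addition). Kinetic TNB absorbance, 405 nm filter. Four-parameter Hill fit across titration.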
Giardia FBPA inh – qHTS Assay for Inhibitors of Fructose-1,6-bisphosphate Aldolase from Giardia Lamblia; A8B2U2; purified Giardia FBPA; Potency, µM (titrated, usually from 59.6 µM), for the others: top-dose activity, negative = inhibition, most hits filed as inhibitors; 290,000 tested, 0.71% active; AID 2451, 2010; note: potency is the fitted concentration of half-maximal effect; nearly all actives have a fitted effect of over 55% in size
Target sequence (A8B2U2 whole entry, looked up): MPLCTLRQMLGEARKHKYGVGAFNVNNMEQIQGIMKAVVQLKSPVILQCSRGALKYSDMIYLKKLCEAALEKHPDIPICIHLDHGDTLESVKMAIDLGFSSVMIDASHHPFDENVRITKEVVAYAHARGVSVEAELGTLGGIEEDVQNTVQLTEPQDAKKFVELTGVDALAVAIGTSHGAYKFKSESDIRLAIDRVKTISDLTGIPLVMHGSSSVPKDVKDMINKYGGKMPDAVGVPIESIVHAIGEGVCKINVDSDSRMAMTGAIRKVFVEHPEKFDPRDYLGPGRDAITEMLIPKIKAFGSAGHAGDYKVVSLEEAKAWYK
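Giardia FBPA (40 nM reagent) was preincubated 10 min at RT with compound (up to 57.5 uM final), then substrate plus GAPDH/TPI/NAD/arsenate coupling system with diaphorase/resazurin was added; resorufin fluorescence (525/598 nm) was read after 20 min.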
RE007 growth inh – qHTS Assay for Inhibitors of the HIV-1 protein Vpr; Potency, µM (titrated, usually from 92.2 µM), for inactives: at the top dose activity change, negative = less growth, actives largely listed as inhibitors; AID 651644, 2012; 360,000 tested, 0.21% active; S. pombe RE007 Vpr strain, BacTiter-Glo ATP luminescence, 24 h; active = well fitted falling curve with a large enough effect; inconclusive = small, poorly fitted or top-dose-only effect; inactive = no such curve, though single readings can be large or run the other way; note: potency is the fitted concentration of half-maximal effect; nearly all actives have a fitted effect of over 50% in size
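Fission yeast RE007 carrying one integrated HIV-1 vpr copy, seeded at OD 0.01 in PMG+AL medium with 23 nL pinned compound. Grown 24 h at 30 degrees; viability read by BacTiter-Glo luminescence after 5 min.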
Tb PYK inh – qHTS of Trypanosoma Brucei Inhibitors | Potency, µM (top dose mostly 76.8 µM), without a hit: top-dose activity, negative = inhibition, usual class: inhibitors | 410,000 tested, 0.12% active | TbPYK enzyme, Kinase-Glo Plus ATP luminescence, 45 min | pyruvate kinase (Trypanosoma brucei), Q57TT1 | AID 624173, 2012; note: potency is the fitted concentration of half-maximal effect; nearly all actives have a fitted effect of over 50% in size
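Enzyme and substrate buffer are dispensed first and compound is pin-transferred. ADP at 130 uM final then starts the reaction, which runs 45 min at room temperature. Detection reagent is added for 10 min before luminescence is imaged.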
Starred values were filed as active, the others as inactive; ? = inconclusive; · = no result shown; ! = not active in a repeat; [ ] = dose if it differs, or a comment. The list is not random: actives were taken first. Their share in the collection is about 7.7%. Unless noted, calls come from the whole dose curve; as a rule, active = well fitted curve in the direction sought with a large enough effect; inconclusive = small, poorly fitted or top-dose-only effect, or another doubt; inactive = no such curve, though single readings can be large; an effect the other way counts as inactive or inconclusive. % is set by controls: 0 for no effect and ±100 for the full control effect.

SMILES	HCMV antiviral	FMDV inh	Sm TGR inh	Giardia FBPA inh	RE007 growth inh	Tb PYK inh
O=C(Nc1ccccc1)c1ccc(Br)o1	-62*	63%	4%	-11%[89.2 µM]	-6%	-6%
COc1cc(Nc2cc3c(cn2)nc(Cc2ccccc2)n3C)cc(OC)c1OC	31	·	·	·	·	·
Cc1ccccc1Cn1cccc(C(=O)Nc2nc3ccccc3s2)c1=O	-71*	22µM*	5%	·	·	-1%
COc1ccc(NC(=O)COc2cccc(C(F)(F)F)c2)cn1	-14	-27%	-5%	·	-18%	7%
CCOc1ccc(C(=O)OCc2cc(=O)n3cc(C)sc3n2)cc1	3	-16%	-2%	·	·	2%
CCOc1ccc(N=C(C)C2=C(O)c3ccccc3C2=O)cc1	3	-35%	14%	-5%	-3%	-10%
C[C@@](N)(C(=O)O)c1ccc(P(=O)(O)O)cc1	·	0%	·	4%	·	·
CCc1ccc(NC(=O)CSc2nc3ccccc3c(=O)n2CCNC(C)=O)cc1	-15	-25%	7%	·	·	-5%
S=C(NN=Cc1ccccn1)N(Cc1ccccn1)Cc1ccccn1	-77*	-15%	·	·	-17%	-15%
COc1ccccc1CNC(=O)C1CCN(S(=O)(=O)c2cccc3cccnc23)CC1	-71*	0%	7%	7%	5%	3%
O=S(=O)(c1ccc(F)cc1)N1CN(Cc2ccco2)c2nc3ccccc3nc21	5	·	?	-10%	6%	3%
Cc1cc(Nc2cccc(Cl)c2)nc2ccc(NC(=O)Cc3cccc(C(F)(F)F)c3)cc12	-99*	-14%	2%	·	·	2%
CCCN1C(=O)c2ccccc2NC1c1ccc(OC)cc1OC (stereo unspecified)	53	·	0%	8%	20%	-1%
Cc1nnc2c3ccccc3nc(N3CCN(c4ccccc4)CC3)n12	-7	-13%	19%	·	·	0%
CC(C)(C)OC(=O)N1CCN(c2ccc(CNC(=O)c3ccc(Cl)cc3)cc2)CC1	-95*	25µM*	-27%	-3%	-1%[3.69 µM]	·
O=C(Nc1ccccc1N1CCN(C(=O)c2ccccc2)CC1)c1ccc([N+](=O)[O-])o1	?	0%	-29%	3%	-7%	0%
CCn1c(-c2cccc(OC)c2)nc2cc(NC(C)=O)cc(C(=O)N3CCC[C@H]3C(=O)OC)c21	·	-6%	·	·	·	·
CC(=O)c1ccc(NC(=O)Nc2sc(NS(=O)(=O)c3ccccc3)nc2C)cc1	3	25%	35µM*	?	-14%	-4%
COC(=O)C/C=C\[C@@H](C)[C@@H](/C=N\OC[C@@H](O)[C@H]1O[C@H]2OC(C)(C)O[C@H]2[C@@H]1O)NS(=O)(=O)c1ccc(C)cc1	·	·	·	1%[12.9 µM]	·	·
N#Cc1c(Nc2ccccc2C(F)(F)F)s[nH]c1=O	?	-17%	-7%	-13%	27%	?
Cc1ccc2nc(-c3ccc4c(c3)OCCO4)cn2c1	-103*	3.2µM*	21%	?	?	-11%
COc1ccccc1CNC(=O)c1cc2cc(C)ccc2n1C	?	20%	12%	·	·	-8%
Cc1cc(NC(=O)CCl)no1	-82*	?	8.9µM*	2%	17%	3%
CN(C)S(=O)(=O)c1cccc(NC(=S)N2CCc3ccccc32)c1	-32	-14%	?	-15%	14%	-2%
COc1ccc(S[C@]2(C(=O)N3CCCC3)CC(=O)N(c3ccc4ccccc4c3)[C@@H]2c2ccc(OC)cc2)cc1	22	·	·	·	·	·
SMILES	HCMV antiviral	FMDV inh	Sm TGR inh	Giardia FBPA inh	RE007 growth inh	Tb PYK inh
Cc1ccccc1OCc1ccc(C(=O)N2CC(C)OC(C)C2)o1 (stereo unspecified)	-32	4%	-22%	2%	6%	7%
O=C(CNc1cccc(C(F)(F)F)c1)N/N=C/c1cccc(Br)c1	-73*	-1%	-2%	-15%	7%	1%
CCC(C)c1ccc(NC(=S)NC2CCN(Cc3ccccc3)CC2)cc1 (stereo unspecified)	-98*	?	3%	4%	-6%	7%
CC1CN(S(=O)(=O)c2cc(C(=O)NCc3ccncc3)ccc2Cl)CC(C)O1 (stereo unspecified)	-19	2%	-3%	·	2%	1%
C/C=C/COC(=O)c1[nH]c2c(c1C)C(=O)CC(c1ccco1)C2 (stereo unspecified)	-65*	-5%	50µM*	-3%	2%	-9%
O=C(Nc1ccc(Cc2nc3ccccc3s2)cc1)c1ccncc1	-86*	-27%	-1%	8%	-12%	-7%
O=C(C1=C(O)C(=O)N(CCN2CCOCC2)C1c1cccnc1)c1cc2ccccc2o1 (stereo unspecified)	-14	-7%	?	-1%	-10%	-2%
COc1ccc2cc3c(N)nn(C(=O)Cc4c[nH]c5ccccc45)c3nc2c1	-9	-20%	-7%	-1%	2%	-1%
COc1cccc(-c2cc(C(=O)Nc3cc(C)n(Cc4ccc(Cl)cc4)n3)no2)c1	-80*	?	7%	2%	-7%	-1%
Cc1ccccc1NC(=O)Cn1c(SCC(=O)Nc2ccc(F)cc2)nc2ccccc21	-64*	-16%	8%	·	·	-2%
COc1ccc(CNC(=O)c2cc3cccc4c3n2CC(C)S4)cc1 (stereo unspecified)	0	-7%	8%	·	·	1%[15.4 µM]
COc1ccc2c(c1)O/C(=C\c1ccco1)C2=O	29	56%	7.9µM*	?	-5%	-11%
O=C(Nc1ncnc2c1ncn2[C@@H]1O[C@@H]2COP(=O)(O)O[C@H]2[C@H]1O)c1ccccc1	·	·	·	-1%	·	·
CCCCN1C(=O)/C(=C/C=C2\Oc3ccccc3N2CC)SC1=S	-38	5%	-7%	-18%	6%	-8%
CC1CCCCN1CC(O)COCCC12CC3CC(CC(C3)C1)C2 (stereo unspecified)	-23	?	5%	-6%	-8%	6%
Cc1ccccc1NC(NC(=O)c1cccnc1)C(Cl)(Cl)Cl (stereo unspecified)	-10	-1%	-17%	3%	-2%	4%
Cc1cc(C(=O)NCC(=O)O)c(C)o1	22	·	0%	4%	6%	1%
